By inhibition is commonly meant the change of the read-out against control, counted positive when it falls.

The campaign covered roughly 330,000 compounds. About 1,900 (0.58%) were called active. Inconclusive results (about 4%) are left out. Rule as the data show it: inconclusive = inhibition above about 70% without an active follow-up result; inactive = below that. The list is a sample of the results. Entries with a potency or affinity are not part of this list.

The nature of the experiment: M. tuberculosis growth inhibition, HTS (AID 449762).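 Also: bacterial growth assessed after seven days of incubation.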 Conditions: M. tuberculosis H37Rv growth inhibition, 7H9 media; at 25 µM; stronger effect = higher value.
With `CSCCC(NC(=O)COc1ccccc1)C(=O)N1CCN(C(C)=O)CC1` (stereo not given), the inhibition is 4.67% (inactive).

`Cc1nc2ccccn2c1C(=O)N/N=C/c1ccccc1`: the inhibition was -1.76% (inactive). For `Cc1ccc(NC(=O)c2c(C)nc3ccccn23)cc1C`, the inhibition was -2.44% (inactive). Regarding `CCOC(=O)N1CCN(C(=O)COC(=O)Cc2ccc(OC)cc2)CC1`, the inhibition was -5.2% (inactive).

As for `CC(C)CNC(=O)c1cccc(NC(=O)Cc2ccc(Cl)cc2)c1`, the inhibition is -1.92% (inactive). For `CCc1nc(C)cn1S(=O)(=O)c1cc(F)ccc1OC` the value was 0.63% (inactive); for `Cc1ccc(OS(=O)Nc2cccc3nccnc23)cc1` (stereo not given), 49% (inactive). For the molecule `Fc1ccc(Nc2cccc3nccnc23)cc1`, the inhibition was 7.88% (inactive). As to `CNC(=S)NNC(=O)c1cc(-c2cccnc2)nc2ccccc12`, the inhibition was -1.9% (inactive). The value for `COc1ccc(NC(=O)COC(=O)CCc2ccc(S(=O)(=O)N3CCOCC3)cc2)c(OC)c1` was -0.81% (inactive); that for `Cc1[nH]n(-c2ccccc2)c(=O)c1C(=O)c1ccc(Cl)cc1` was 67.2% (inactive); that for `Cc1[nH]n(-c2ccccc2)c(=O)c1C(=O)c1ccccc1` was 1.23% (inactive). The value for `CCCSc1cc(NCCOC(C)=O)c([N+](=O)[O-])c2nonc12` was 14.4% (inactive); that for `COC(=O)CCSc1cc(NCCOC(C)=O)c([N+](=O)[O-])c2nonc12` was 27.1% (inactive); that for `O=c1cc(CO)oc(C(Nc2ccccn2)c2cccc(F)c2)c1O` (stereo not given) was -4.25% (inactive). For `Cc1ccc(-n2ccnc2SCC(=O)c2c(N)n(C3CC3)c(=O)[nH]c2=O)cc1C` the value was -3.24% (inactive); for `CC(OC(=O)CCC(=O)c1cccs1)C(=O)Nc1ccccc1[N+](=O)[O-]` (stereo not given), -1.97% (inactive). For the molecule `COc1ccc(OCCCC(=O)OC(C)C(=O)Nc2ccc(NC(C)=O)cc2)cc1` (stereo not given), the inhibition was -25.7% (inactive). `O=C(CC12CC3CC(CC(Br)(C3)C1)C2)Nc1cccc(S(=O)(=O)NC2=NCCC2)c1`: the inhibition is 7.59% (inactive). On to `CC(C)(C)NC(=S)N1CCn2cccc2C1c1cccnc1` (stereo not given), for which the inhibition is -4.33% (inactive). In the case of `O=C(N/N=C/c1ccc2ncccc2c1)c1cccc([N+](=O)[O-])c1`, the inhibition is 10.3% (inactive). The value for `CCCCNC(=O)CSc1nc2cc3c(cc2c(=O)n1Cc1ccco1)OCO3` was -13% (inactive); that for `COC(=O)COc1ccc(/C=C2/NC(=O)N(CC(=O)OC)C2=O)cc1` was 0.75% (inactive). For `CCN1C(=O)/C(=C/c2ccc(N3CCCC3)cc2)NC1=S` the value was -3.08% (inactive); for `CN(CC(=O)Nc1c(Cl)cccc1Cl)C(=O)Cc1cccs1`, -16.5% (inactive). As to `O=C(Nc1cccc(-c2nc3ccccc3s2)c1)c1cc(=O)c2ccccc2o1`, the inhibition is 10.9% (inactive). The value for `Cn1ncc([N+](=O)[O-])c1C(=O)Nc1cccc(Cl)c1` was -25.5% (inactive); that for `Cc1nc2c3ccccc3nc(NNC(=O)CCC(=O)N3CCC(C)CC3)n2n1` was -3.15% (inactive).

On to `Cc1nonc1OCCN1CCN(c2ccc([N+](=O)[O-])cc2)CC1`, for which the inhibition is 9.04% (inactive).

Consider `Cc1ccc(S(=O)(=O)Nc2ccc(C(N)=O)cc2)cc1[N+](=O)[O-]`, for which the inhibition was -1.5% (inactive). For `CCCNc1ccc(C(=O)OCC)cc1[N+](=O)[O-]` the value was -11.2% (inactive).

With `CCOC(=O)c1ccc(NC(C)=O)c([N+](=O)[O-])c1`, the inhibition was -9.36% (inactive). Regarding `O=C(/C=C/c1ccccc1)N/C(=C/c1ccccc1)C(=O)Nc1cccc(C(=O)O)c1`, the inhibition was -8.21% (inactive). For `Nc1cc2c(cc1C(=O)c1ccc(Cl)cc1)OCCO2` the value was 4.52% (inactive). Turning to `O=C(COc1ccc(Cl)cc1Cl)N/N=C/c1cccnc1`, the inhibition was -6.12% (inactive).

For `COc1cc(OC)cc(C(=O)Nc2ccc(N(C)C)c3ccccc23)c1`, the inhibition is 1.99% (inactive).

`CN(C)c1ccc(NC(=O)c2ccncc2)c2ccccc12`: the inhibition was -1.45% (inactive). With `CCOC(=O)C1=C(C)Nc2nc(C)nn2C1c1ccc(C)cc1` (stereo not given), the inhibition was 5.22% (inactive).

In the case of `CCCCN(CCCC)Cc1ccc(C(=O)NNC(=O)Nc2ccc(F)cc2)o1`, the inhibition was 4.32% (inactive). For the molecule `Cc1ccc(S(=O)(=O)NC(CC(C)C)C(=O)N2CCCC2)cc1` (stereo not given), the inhibition was -3.51% (inactive). The value for `CC(=O)Nc1ccc(S(=O)(=O)N[C@@H](C)C(=O)N2CCN(C/C=C/c3ccccc3)CC2)cc1` was -13.2% (inactive).

For `COc1ccc(-c2ccc(-c3nnn(CC(C)=O)n3)cc2)cc1`, the inhibition is 12.6% (inactive).

Regarding `COc1cccc(CN(C)C(=O)C(CCSC)NS(=O)(=O)c2ccc3c(c2)OCCO3)c1OC` (stereo not given), the inhibition was -2% (inactive).

With `CCCCn1cnc2c(oc3nc4c(cc32)CCCC4)c1=O`, the inhibition was 5.81% (inactive). `Oc1ccc2ccccc2c1/C=N/c1nccs1`: the inhibition was 0.82% (inactive). In the case of `Oc1ccc2ccccc2c1N=Nc1ccccc1F`, the inhibition was -3.05% (inactive). Regarding `CCOC(=O)c1sc(NC(=O)C(OC(C)=O)c2ccccc2)nc1C` (stereo not given), the inhibition was -4.59% (inactive).

Turning to `O=C(O)c1cc(C(F)(F)F)nc2c(C(F)(F)F)cccc12`, the inhibition is -3.33% (inactive). As for `COc1ccc(OC)c(C(O)C2CCCCN2)c1` (stereo not given), the inhibition was 0.57% (inactive). For the molecule `Cc1sc2nc(-c3ccc(Br)cc3)oc(=O)c2c1C`, the inhibition is 7.29% (inactive).

As for `O=C1[C@@H]2Cc3c([nH]c4ccccc34)CN2C(=O)CN1CCCCCO`, the inhibition was -3.43% (inactive). As to `c1ccc(Nc2ccccc2Nc2ccccn2)nc1`, the inhibition is -3.39% (inactive). In the case of `c1ccc(Nc2ccccn2)nc1`, the inhibition is 4.45% (inactive). `O=C(NC1CCS(=O)(=O)C1)/C(=C/c1ccco1)NC(=O)c1ccccc1` (stereo not given): the inhibition is -0.22% (inactive). For `CCC[C@H](N[C@@H](CCC)[C@H](O)c1ccccc1)[C@H](O)c1ccccc1` the value was -2.74% (inactive); for `O=C(Nc1ccc(F)cc1)c1ccc(S(=O)(=O)NCC2CCCO2)cc1` (stereo not given), 0.17% (inactive).

For the molecule `Cc1ccc(OCCNC(=O)CCNS(=O)(=O)c2ccc3ccccc3c2)cc1`, the inhibition is 1.14% (inactive). With `O=C(Nc1cnn(Cc2ccccc2)c1)c1cc2nc(-c3ccco3)cc(C(F)(F)F)n2n1`, the inhibition is 1.16% (inactive).

Regarding `Cc1nn(C)c(C)c1NC(=O)c1cc2nc(-c3ccco3)cc(C(F)(F)F)n2n1`, the inhibition is -8.4% (inactive). As for `COCCCN1C(=O)c2ccc(C(=O)NCCc3ccccc3)cc2C1=O`, the inhibition is 0.01% (inactive). Consider `O=[N+]([O-])c1ccc(C2CN=C(Nc3ccccc3)S2)cc1` (stereo not given), for which the inhibition is 0.07% (inactive). Take `CC1CN=C(Nc2ccccc2)S1` (stereo not given): the inhibition is 1.32% (inactive).

Consider `Cc1cc2c(OCC(O)CN3CCCCC3)cccc2[nH]1` (stereo not given), for which the inhibition was -0.02% (inactive).

For `COc1cc(C(=O)ONC(=O)c2ccc(OC(F)F)cc2)cc(OC)c1OC`, the inhibition is 0.02% (inactive). On to `O=C(NCc1ccc(Cl)cc1)C1CCCN(c2cnccn2)C1` (stereo not given), for which the inhibition is 3.46% (inactive).

Regarding `O=C(COc1ccc(S(=O)(=O)N2CCOCC2)cc1Cl)NCCN1CCOCC1`, the inhibition is 0.71% (inactive).

For `COc1ccc(-c2csc(-n3ncc(-c4ccccn4)c3N)n2)cc1`, the inhibition was 1.41% (inactive). As to `Nc1c(-c2cccs2)cnn1-c1nc(-c2ccc(F)cc2)cs1`, the inhibition was -11.5% (inactive). As for `COc1ccc(-c2n[nH]c(=S)n2CC(C)C)cc1`, the inhibition is -17.2% (inactive). Turning to `CN(C)CCCN(C(=O)c1ccc(C(=O)c2ccccc2)cc1)c1nc2cc3c(cc2s1)OCCO3`, the inhibition was 2.4% (inactive). As to `Cn1cc(C(=O)c2ccccc2C(=O)O)cc1C(=O)C(Cl)(Cl)Cl`, the inhibition was 1.33% (inactive).

`C=CCNC(=S)NNC(=O)c1cccc2ccccc12`: the inhibition is -8.25% (inactive).

For the molecule `CN(c1ccccc1)S(=O)(=O)c1ccc(C(=O)OCC(=O)NCc2cccs2)cc1`, the inhibition was -2.53% (inactive). Consider `CCN1C(N(C)CCc2cccs2)=N[C@@H](c2ccccc2)C(C(=O)OC)=C1C`, for which the inhibition was -2.75% (inactive). Consider `CCN1C(=O)N[C@@H](c2cccc(C(F)(F)F)c2)C(C(=O)OC)=C1C`, for which the inhibition is -2.1% (inactive). For `C=CC[C@@H](Cc1ccc(F)cc1)C(=O)OC[C@H]1CCCN1C(=O)[C@@H](CC=C)CC(=O)N[C@@H](CO)Cc1ccccc1` the value was -0.18% (inactive); for `O=C(SCC(O)C(O)CS)c1cccs1` (stereo not given), -1.44% (inactive); for `COc1ccc(C(=O)NN=C2CCCC2)c(OC)c1`, -0.32% (inactive). In the case of `O=C(C1CCC1)N1CCc2cc(S(=O)(=O)N3CCCCC3)ccc21`, the inhibition is -8.32% (inactive). For `O=C(C1CCCCC1)N1CCc2ccccc21` the value was 0.1% (inactive). Regarding `O=C(Nc1ccncc1)c1cc(-c2cccc(Br)c2)nc2ccccc12`, the inhibition was -13.1% (inactive). In the case of `CCn1nc(NS(=O)(=O)c2ccc([N+](=O)[O-])cc2)c2cc3cc(C)ccc3nc21`, the inhibition is 2.04% (inactive).

In the case of `COc1cccc(C(=O)OC(C)C(=O)Nc2ccc3c(c2)OCO3)c1` (stereo not given), the inhibition was -7.8% (inactive). As for `COc1ccc(-n2nc(C(=O)NCC(=O)N3CCCCCC3)c3ccccc3c2=O)cc1OC`, the inhibition was -4.92% (inactive).

Turning to `COc1ccc(Cn2cnc3c(N)c(C)c(C)cc32)cc1`, the inhibition is -12.4% (inactive).

With `CN(C)c1nc(SCc2ccccc2Cl)nc2c1CCCC2`, the inhibition is 20.2% (inactive). For `COC(=O)CSc1nc(SCc2ccccc2Cl)nc2c1CCCC2` the value was -6.09% (inactive); for `CC(C)OC(=O)c1nnn(-c2nonc2N)c1CN1CCCCCC1`, -9.91% (inactive); for `Cc1ccc(OCc2cc(C(=O)NCCn3cccn3)no2)cc1C`, 10.8% (inactive). The value for `COc1ccc(C(=O)NC(NC(=S)Nc2ccc(S(N)(=O)=O)cc2)C(Cl)(Cl)Cl)cc1` (stereo not given) was -5.71% (inactive); that for `Oc1ccc(C2=CCNCC2)cc1O` was -1.15% (inactive); that for `CN1c2ccccc2N(C)C1(C)c1ccccc1` was 4.29% (inactive). In the case of `CN1c2ccc([N+](=O)[O-])cc2N(C)C1(C)c1ccccc1` (stereo not given), the inhibition was -1.96% (inactive). For `Cc1cc(/C=C2/SC(=S)N(c3cccc(Cl)c3)C2=O)c(C)n1-c1cccnc1`, the inhibition is 59.7% (inactive). For `Cc1cc(C=C2C(=O)N(C)C(=S)N(C)C2=O)c(C)n1-c1cccnc1` the value was -1.48% (inactive).

For the origin of these results see PubChem BioAssay AID449762 (Southern Research Specialized Biocontainment Screening …, 2010).
